According to PMC4336329 (PLoS ONE, 2015):
Hit rate of the full screen: of about 310,000 compounds, about 14,000 (4.5%) showed an effect of 50% or more. Effects have a minus sign here. Shown is part of a subset that was picked to be rich in strong results.

Target: human ether-à-go-go-related gene (hERG) potassium channel (human, UniProt Q12809)
Test: primary screen, population patch clamp on CHO cells stably expressing hERG; higher = less effect of the substance
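Note: peak tail current of the secondary pulse compared with the same well before compound.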

human ether-à-go-go-related gene (hERG) potassium channel, sequence (Q12809 whole entry, looked up): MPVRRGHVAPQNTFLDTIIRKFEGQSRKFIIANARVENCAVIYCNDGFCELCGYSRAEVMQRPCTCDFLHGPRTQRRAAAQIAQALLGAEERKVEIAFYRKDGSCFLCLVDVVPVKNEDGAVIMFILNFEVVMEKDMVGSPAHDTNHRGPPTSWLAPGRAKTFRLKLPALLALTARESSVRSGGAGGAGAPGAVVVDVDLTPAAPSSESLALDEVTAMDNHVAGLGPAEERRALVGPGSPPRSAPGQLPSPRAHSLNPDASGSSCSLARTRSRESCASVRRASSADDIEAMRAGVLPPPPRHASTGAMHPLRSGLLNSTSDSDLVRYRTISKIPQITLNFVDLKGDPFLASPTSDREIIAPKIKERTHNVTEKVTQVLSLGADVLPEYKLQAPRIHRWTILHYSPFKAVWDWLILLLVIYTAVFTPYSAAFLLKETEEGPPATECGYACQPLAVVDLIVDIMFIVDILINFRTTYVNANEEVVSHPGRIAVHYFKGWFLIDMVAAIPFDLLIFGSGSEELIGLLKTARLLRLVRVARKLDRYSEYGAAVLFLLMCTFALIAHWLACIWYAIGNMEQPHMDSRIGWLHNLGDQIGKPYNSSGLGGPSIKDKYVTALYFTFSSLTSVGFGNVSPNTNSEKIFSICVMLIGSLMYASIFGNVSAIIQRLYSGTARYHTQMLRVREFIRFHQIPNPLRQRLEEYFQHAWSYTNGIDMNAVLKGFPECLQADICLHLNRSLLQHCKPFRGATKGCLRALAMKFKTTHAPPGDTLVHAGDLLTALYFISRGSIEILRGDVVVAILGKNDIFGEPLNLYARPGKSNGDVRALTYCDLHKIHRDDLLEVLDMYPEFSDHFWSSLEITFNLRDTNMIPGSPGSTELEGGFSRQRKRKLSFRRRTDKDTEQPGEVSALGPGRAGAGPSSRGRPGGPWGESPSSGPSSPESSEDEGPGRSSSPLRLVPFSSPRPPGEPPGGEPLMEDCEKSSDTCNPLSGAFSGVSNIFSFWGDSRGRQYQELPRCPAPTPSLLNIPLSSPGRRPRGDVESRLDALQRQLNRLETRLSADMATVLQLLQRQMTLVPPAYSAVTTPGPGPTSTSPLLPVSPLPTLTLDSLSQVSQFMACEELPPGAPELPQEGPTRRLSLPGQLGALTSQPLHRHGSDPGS

Row | SMILES | hERG current change (%, negative = inhibition) at 10uM [%]
1 | O=C(N1CCCC1)N1CCN(S(=O)(=O)c2ccccc2)CC1 | 7.18
2 | NC(=O)COC(=O)c1ccccc1OCc1ccccc1 | 18.3
3 | CCCc1[nH]n(-c2nc3ccccc3s2)c(=O)c1C=NCCN1CCOCC1 | -34.5
4 | COc1ccc(C(=O)N2CCC(C(=O)c3c(C)cc(C)cc3C)CC2)cc1 | -55.3
5 | COc1ccc(OC)c(NC(=O)CS(=O)(=O)Cc2nc(-c3ccccc3C)oc2C)c1 | 7.66
6 | Fc1cccc(NC(=S)NCCCN2CCOCC2)c1 | -0.1
7 | CCc1ccc(C(=O)N2CCN(c3ccc(NC(=O)c4cccnc4)cc3)CC2)cc1 | -71.3
8 | COc1cc(/C=N/NC(=O)C(NC(=O)c2ccccc2)c2n[nH]c(=O)c3ccccc23)ccc1OCC(N)=O (stereo not drawn) | 5.88
9 | CCCN(CCO)Cc1cccc(Br)c1 | -0.752
10 | O=c1c2cn[nH]c2[nH]c(=S)n1-c1ccccc1F | 24.8
11 | O=C(CN1CCCCCC1)Nc1ccc(Br)cc1 | -32.3
12 | COC(=O)C1(CC2CC(c3ccccc3)=NO2)CCN(C(=O)OC(C)(C)C)CC1 (stereo not drawn) | -11.4
13 | CCCn1c(CN2CCN(C(=O)c3ccco3)CC2)nc2c1c(=O)n(C)c(=O)n2C | -10.3
14 | O=C(O)C(=O)O.O=C(c1ccccc1)c1ccc(OCC(O)CNCc2ccc(Cl)cc2)cc1 (stereo not drawn) | -66.6
15 | Br.CC(C)(C)C(=O)CN1C2=NCCN2c2ccccc21 | -32.1
16 | COc1cc(NC(=O)COC(=O)CNC(=O)c2ccc(C)s2)cc(OC)c1 | 4.76
17 | O=C(CNC(=S)N(CCCN1CCOCC1)Cc1cccs1)NC1CCCC1 | -19.7
18 | COc1cccc2c1Oc1ncccc1N(C(=O)CCC(=O)NCc1ccc(C)cc1)C2 | -34.4
19 | O=C(c1ccccc1)c1ccc2c(c1)OCCOCCOCCO2 | -3.96
20 | COC(=O)CSc1nnc(CNC(=O)c2ccc(S(=O)(=O)N3CCOCC3)cc2)n1C | 23.7
21 | CCOC(=O)C1CCN(c2cc(C)nc3cc(-c4cccc(F)c4)nn23)CC1 | -5.74
22 | CSc1ccc(CN2CCCC(CNC(=O)c3ccc(F)cc3)C2)cc1 (stereo not drawn) | -70.8
23 | Cc1nc(N2CCOCC2)c2c(C)c(C(=O)Nc3ccc(C(F)(F)F)cc3)sc2n1 | -34.9

Row | SMILES | hERG current change (%, negative = inhibition) at 10uM [%]
24 | CN1CCc2c(sc(NC(=O)CS(=O)(=O)c3ccc(F)cc3)c2C(N)=O)C1.Cl | -58.8
25 | CCOc1ccc(N2C(=O)CC(N3CCc4ccccc43)C2=O)cc1 (stereo not drawn) | -3.24
26 | O=C(O)C(=O)O.c1ccc(CN2CCN(C(c3ccccc3)c3ccccc3)CC2)cc1 | 2.22
27 | CCOC(=O)C1CCCCN1Cc1cn[nH]c1-c1ccc(F)cc1F (stereo not drawn) | 1.06
28 | c1ccc(N2N=C(c3cccs3)CC2c2ccco2)cc1 (stereo not drawn) | 2.24
29 | CCOC(=O)CC1(c2ccccc2)CCOC(C)(C)C1 (stereo not drawn) | 10.2
30 | O=C1CC2(CCN(C(=O)c3cccc(Cl)c3)CC2)Oc2ccccc21 | -78.5
31 | O=C(CN1C(=O)CC(c2ccco2)Sc2ccccc21)NCc1ccc2c(c1)OCO2 (stereo not drawn) | -37.1
32 | O=C1C=C(c2ccc(F)cc2OCc2ccccc2)C[C@@H](c2ccc(Cl)cc2)C1 | 6.91
33 | COc1ccc(/C=C/C(=O)NCCNC(=O)c2ccccc2)cc1OC | -8.61
34 | COc1ccc(NC(=O)CCCn2c(=O)c3sccc3n(Cc3ccc(C)cc3)c2=O)cc1 | -5.72
35 | CCCOc1ccc(OCCSc2ncccn2)cc1 | -2.55
36 | O=c1c2c3c(sc2nc2n1CCCCC2)C(O)CCC3 (stereo not drawn) | 3.27
37 | CCOC(=O)c1c(NC(=O)COc2ccccc2)sc2c1CC(C)(C)NC2(C)C | 14.3
38 | O=c1[nH]c(-c2ccccn2)nc2ccccc12 | -3.46
39 | C=CCN(C(=O)CCC(=O)Nc1cc(C)on1)C(C(=O)NC1CCCC1)c1ccc(CC)cc1 (stereo not drawn) | -17.5
40 | Cl.c1ccc(N2CCN(c3nc(NCc4ccco4)c4ccccc4n3)CC2)cc1 | -73.6
41 | COc1ccc(N2CCN(CCNC(=O)Nc3ccc(Cl)cc3)CC2)cc1 | -60.7
42 | CC(C(=O)N1CCCC1)c1ccc([N+](=O)[O-])cc1 (stereo not drawn) | -0.0422
43 | CCN(CC(=O)NC1CCS(=O)(=O)C1)C(=O)COc1ccccc1-c1ccccc1 (stereo not drawn) | 11.7
44 | CCN1C(=O)/C(=C\c2cccs2)C(C(=O)OC)=C1C | 5.41
45 | O=C(c1ccco1)N1CCN(c2ccc(Cl)c(Cl)c2)CC1 | -29.7
